# Assay results reported in PubChem BioAssay (EPA / NIEHS).
# Inconclusive results are not listed. Activity calls are given as the source filed them. Rule for the calls: active = hit-call score of the fitted dose curve at least 0.9, where 1 is the maximum; inconclusive = response in the unintended direction; inactive = score below 0.9.
# Molecular target: human Peroxisome Proliferator-activated Receptor delta (PPARd), PPARD (gene 5467) (UniProt Q03181)
# Assay: ATG_PPARd_TRANS: Attagene TRANS-FACTORIAL HepG2 Assay for human Peroxisome Proliferator-activated Receptor delta (PPARd) (AID 2283002)
# Experimental: ATG_TRANS is a cell-based, multiplexed-readout assay that uses HepG2, a human liver cell line, with measurements taken at 24 hours after chemical dosing in a 24-well plate.ATG_PPARd_TRANS is one of 30 assay component(s) measured or calculated from the ATG_TRANS assay. It is designed to make measurements of mRNA induction, a form of inducible reporter, as detected with fluorescence intensity signals by Reverse transcription polymerase chain reaction (RT-PCR) and Capillary electrophoresis technology.Data from the assay component ATG_PPARd_TRANS was analyzed into 1 assay endpoint. This assay endpoint, ATG_PPARd_TRANS, was analyzed in the positive analysis fitting direction relative to DMSO as the negative control and baseline of activity. Using a type of inducible reporter, measures of mRNA for gain-of-signal activity can be used to understand the reporter gene at the transcription factor-level as they relate to the gene PPARD. Furthermore, this assay endpoint can be referred to as a primary readout, because this assay has produced multiple assay endpoints where this one serves a reporter gene function. To generalize the intended target to other relatable targets, this assay endpoint is annotated to the nuclear receptor intended target family, where the subfamily is non-steroidal.
# Human liver HepG2 cells are transiently transfected with multiple reporter transcription units (MRTUs) in 6-well plates using FuGene 6 reagent (Roche; 3 ml FuGene/1 mg DNA). The MRTU constructs are regulated by a cis-regulating element (promoter). […] A major difference between the CIS and TRANS system is that in CIS activities of endogenous TFs are measured, whereas the TRANS assay evaluates changes in activities of exogenous, chimeric NR-Gal4 proteins. […] At the end of 24 hour incubation, total RNA was isolated using TriZol reagent (Invitrogen). The isolated RNA is then reverse-transcribed using oligo(dT) primer and Mo-MLV reverse transcriptase (Invitrogen) with DNAse I (Ambion) treatment for 30 min. The one-tenth of the produced cDNA was amplified by PCR using Taq DNA polymerase (Invitrogen) and two reporter sequence-specific primers. The PCR products were fluorescently labeled by primer extension with 6-arboxyfluorescein (6-FAM) 5'-labeled reporter sequence-specific primer (2 min at 95 C, 20 s at 68 C and 10 min at 72 C) and these products were digested with 5U of HpaI (New England Biolabs) for 2h at 37 C. The fragments were purified using Qiaquick PCR columns (Qiagen), analyzed on an ABI 3130xL genetic analyzer (Applied Biosystems) with peak positions identified by using a set of X-rhodamine (ROX)-labeled MapMarker1000 molecular weight standards (BioVentures). The raw capillary electrophoresis data was processed using Attagraph software (Attagene).
# Chain of human Peroxisome Proliferator-activated Receptor delta (PPARd), PPARD (gene 5467) (Q03181 whole entry, looked up): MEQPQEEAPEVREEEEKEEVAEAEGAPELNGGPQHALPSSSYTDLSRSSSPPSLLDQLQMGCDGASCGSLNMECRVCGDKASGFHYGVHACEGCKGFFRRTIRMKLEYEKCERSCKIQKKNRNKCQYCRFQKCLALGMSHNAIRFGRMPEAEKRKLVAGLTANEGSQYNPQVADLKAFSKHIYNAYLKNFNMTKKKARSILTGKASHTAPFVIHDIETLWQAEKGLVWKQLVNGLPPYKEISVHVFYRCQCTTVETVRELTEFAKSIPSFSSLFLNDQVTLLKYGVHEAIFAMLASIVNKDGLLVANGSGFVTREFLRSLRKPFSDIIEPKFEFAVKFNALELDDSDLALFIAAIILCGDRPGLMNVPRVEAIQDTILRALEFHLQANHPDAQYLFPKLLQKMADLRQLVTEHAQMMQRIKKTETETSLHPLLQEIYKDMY
SMILES,outcome,AC50
CCCO[Si](OCCC)(OCCC)OCCC,inactive,
CC(=O)Nc1cc(S(=O)(=O)O)cc2cc(S(=O)(=O)O)c(N=Nc3ccccc3)c(O)c12,inactive,
C=C/C(C)=C/C/C=C(\C)CCC=C(C)C,inactive,
CCCCOCC(C)OCC(C)O (stereo not given),inactive,
CC/C=C\CCOC(C)OCC (stereo not given),inactive,
CCCCCCC(C)O (stereo not given),inactive,
C[C@]12CC[C@@H]3c4ccc(O)cc4CC[C@H]3[C@@H]1CC[C@@H]2O,inactive,
CC(C)CCCC(C)(C)O,inactive,
CC(=O)N(C)C,inactive,
CCCCCCCCCCCCOC(C)=O,inactive,
O=c1cc(-c2ccc(O)cc2)oc2cc(O)cc(O)c12,inactive,
CC(=O)CC(C)(C)C1CCCCC1,inactive,
CC(C)COC(=O)c1ccccc1O,inactive,
c1coc(CNc2ncnc3nc[nH]c23)c1,inactive,
COc1ccc(N)c(C)c1,inactive,
CC(O)CNCC(C)O (stereo not given),inactive,
CC(C)N1C(=O)c2ccccc2C1=O,inactive,
CC(C)(C)c1cccc(O)c1,inactive,
c1ccc(OCCOc2ccccc2)cc1,inactive,
CC(C)Cc1ccc(C(C)C(=O)O)cc1 (stereo not given),,142 µM (active)

SMILES,outcome,AC50
CC(C)(CO)CO,inactive,
CCCCCCCCCC(=O)OCC,inactive,
CCC(C)(C)c1cc(O)c(C(C)(C)CC)cc1O,inactive,
CC(=O)OC/C=C(C)/C=C/C=C(C)/C=C/C1=C(C)CCCC1(C)C,inactive,
CC(C)(C)C1CCC(O)CC1 (stereo not given),inactive,
COc1ccc(OC)cc1,inactive,
CCCCC/C=C\C=C\C(=O)OCC,inactive,
CC/C=C\CCOC(=O)C(C)C,inactive,
NC(=O)NC(N)=O,inactive,
OCCCO,inactive,
CC1=CC[C@@H]2C[C@H]1C2(C)C,inactive,
O=C1CCC(=O)N1,inactive,
CC/C=C\C#N,inactive,
Cc1cccc(C)c1,inactive,
CCCCOCCOC(=O)c1ccccc1C(=O)OCCOCCCC,inactive,
CC1(C)[C@H](C=C(Cl)Cl)[C@H]1C(=O)OCc1cccc(Oc2ccccc2)c1,inactive,
OCCN1CCOCC1,inactive,
CNC(=C[N+](=O)[O-])NCCSCc1ccc(CN(C)C)o1,inactive,
O=S1(=O)CC(Cl)(Cl)C(Cl)(Cl)C1,inactive,
CC(C)(O)CCc1ccccc1,inactive,
